According to PubChem BioAssay AID1159580 (chemical genetic matrix, 2015):
Hit rate of the full screen: of about 5,500 compounds, about 2,000 (36%) were called active. Another 18% or so got no clear call; they are omitted. Cut-off read from the data, not from the text of the source: active = normalized growth mostly below about 0.91 (no sharp cut-off); inconclusive = no clear call, values can overlap the other calls; inactive = mostly above about 0.92. The list shows a part of the results.

Experiment: chemical genetic growth profiling, strain panel (AID 1159580);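 note: tested at 20 µM; growth read once vehicle control cultures reached saturation at 30 °C; 1 = growth at the plate median or of vehicle wells; lower values mean less growth of the strain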
Details: growth OD

Measured: normalized growth

OC1C(O)C(O)C(O)C(O)C1O (stereo not given)
inactive: S. cerevisiae deletion strains, locus YJR075W, strain HOC1, hits give low values 1 | S. cerevisiae deletion strains, locus YKL009W, strain mrt4, hits give low values 0.953 | S. cerevisiae deletion strains, locus YKL068W, hits give low values 0.973 | S. cerevisiae deletion strains, locus YKL085W, strain MDH1 (second series), hits give low values 0.97 | S. cerevisiae deletion strains, locus YKL085W, strain MDH1, hits give low values 0.97 | S. cerevisiae deletion strains, locus YKL160W, strain elf1, hits give low values 1 | S. cerevisiae deletion strains, locus YKL190W, strain CNB1, hits give low values 0.99 | S. cerevisiae deletion strains, locus YKR001C, strain vps1, hits give low values 0.982 | S. cerevisiae deletion strains, locus YKR026C, strain gcn3, hits give low values 0.997 | S. cerevisiae deletion strains, locus YKR091W, strain srl3, hits give low values 0.999 | S. cerevisiae deletion strains, locus YLL001W, strain dnm1, hits give low values 0.997 | S. cerevisiae deletion strains, locus YLL026W, hits give low values 1 | S. cerevisiae deletion strains, locus YLL041C, strain sdh2, hits give low values 0.996 | S. cerevisiae deletion strains, locus YLR027C, strain aat2, hits give low values 1 | S. cerevisiae deletion strains, locus YLR039C, strain RIC1, hits give low values 0.966 | S. cerevisiae deletion strains, locus YLR058C, strain SHM2, hits give low values 0.982 | S. cerevisiae deletion strains, locus YLR102C, strain apc9, hits give low values 0.994 | S. cerevisiae deletion strains, locus YLR113W, strain HOG1, hits give low values 0.964 | S. cerevisiae deletion strains, locus YLR221C, strain rsa3, hits give low values 1 | S. cerevisiae deletion strains, locus YLR258W, strain gsy2, hits give low values 0.998 | S. cerevisiae deletion strains, locus YLR262C, strain YPT6 (second series), hits give low values 1 | S. cerevisiae deletion strains, locus YLR262C, strain YPT6, hits give low values 0.962 | S. cerevisiae deletion strains, locus YLR268W, strain sec22, hits give low values 0.996 | S. cerevisiae deletion strains, locus YLR320W, strain mms22, hits give low values 0.998 | S. cerevisiae deletion strains, locus YLR330W, strain CHS5, hits give low values 0.995 | S. cerevisiae deletion strains, locus YLR342W, strain FKS1 (second series), hits give low values 1.04 | S. cerevisiae deletion strains, locus YLR342W, strain FKS1, hits give low values 0.995 | S. cerevisiae deletion strains, locus YLR357W, strain rsc2, hits give low values 0.988 | S. cerevisiae deletion strains, locus YLR370C, strain arc18, hits give low values 1 | S. cerevisiae deletion strains, locus YLR371W, strain rom2, hits give low values 0.976 | S. cerevisiae deletion strains, locus YLR384C, strain iki3, hits give low values 0.998 | S. cerevisiae deletion strains, locus YLR418C, strain cdc73, hits give low values 0.979 | S. cerevisiae deletion strains, locus YML016C, strain PPZ1, hits give low values 0.996 | S. cerevisiae deletion strains, locus YML032C, strain rad52, hits give low values 0.981 | S. cerevisiae deletion strains, locus YML120C, strain ndi1, hits give low values 1.01 | S. cerevisiae deletion strains, locus YML124C, strain tub3, hits give low values 0.985 | S. cerevisiae deletion strains, locus YMR058W, strain fet3, hits give low values 1 | S. cerevisiae deletion strains, locus YMR078C, strain ctf18, hits give low values 0.982 | S. cerevisiae deletion strains, locus YMR125W, strain sto1, hits give low values 0.991 | S. cerevisiae deletion strains, locus YMR129W, hits give low values 0.997 | S. cerevisiae deletion strains, locus YMR205C, strain PFK2, hits give low values 0.996 | S. cerevisiae deletion strains, locus YMR223W, strain ubp8, hits give low values 1.02 | S. cerevisiae deletion strains, locus YMR231W, strain pep5, hits give low values 1 | S. cerevisiae deletion strains, locus YMR263W, strain SAP30, hits give low values 0.99 | S. cerevisiae deletion strains, locus YMR307W, strain GAS1, hits give low values 1.03 | S. cerevisiae deletion strains, locus YNL067W, strain RPL9B, hits give low values 0.965 | S. cerevisiae deletion strains, locus YNL071W, strain lat1, hits give low values 1 | S. cerevisiae deletion strains, locus YNL153C, strain GIM3, hits give low values 0.972 | S. cerevisiae deletion strains, locus YNL183C, strain NPR1, hits give low values 0.984 | S. cerevisiae deletion strains, locus YNL209W, strain ssb2, hits give low values 0.997 | S. cerevisiae deletion strains, locus YNL233W, strain BNI4, hits give low values 0.996 | S. cerevisiae deletion strains, locus YNL248C, strain rpa49, hits give low values 0.99 | S. cerevisiae deletion strains, locus YNL250W, strain rad50, hits give low values 0.979 | S. cerevisiae deletion strains, locus YNL271C, strain bni1, hits give low values 0.984 | S. cerevisiae deletion strains, locus YNL298W, strain CLA4, hits give low values 0.991 | S. cerevisiae deletion strains, locus YNL307C, strain MCK1, hits give low values 0.984 | S. cerevisiae deletion strains, locus YNL322C, strain KRE1 (second series), hits give low values 1 | S. cerevisiae deletion strains, locus YNL322C, strain KRE1, hits give low values 0.993 | S. cerevisiae deletion strains, locus YNR049C, strain mso1, hits give low values 1 | S. cerevisiae deletion strains, locus YNR052C, strain pop2, hits give low values 0.989 | S. cerevisiae deletion strains, locus YOL006C, strain TOP1, hits give low values 0.938 | S. cerevisiae deletion strains, locus YOL012C, strain htz1 1.04 | S. cerevisiae deletion strains, locus YOL147C, strain pex11, hits give low values 0.994 | S. cerevisiae deletion strains, locus YOR001W, strain rrp6, hits give low values 1.01 | S. cerevisiae deletion strains, locus YOR061W, strain CKA2, hits give low values 0.974 | S. cerevisiae deletion strains, locus YOR069W, strain VPS5, hits give low values 0.997 | S. cerevisiae deletion strains, locus YOR070C, strain gyp1, hits give low values 1 | S. cerevisiae deletion strains, locus YOR080W, strain dia2, hits give low values 0.993 | S. cerevisiae deletion strains, locus YOR083W, strain WHI5, hits give low values 1 | S. cerevisiae deletion strains, locus YOR106W, strain vam3, hits give low values 1 | S. cerevisiae deletion strains, locus YOR136W, strain idh2, hits give low values 0.984 | S. cerevisiae deletion strains, locus YOR144C, strain elg1, hits give low values 0.987 | S. cerevisiae deletion strains, locus YOR184W, strain ser1, hits give low values 0.996 | S. cerevisiae deletion strains, locus YOR231W, strain MKK1, hits give low values 0.995 | S. cerevisiae deletion strains, locus YOR265W, strain rbl2, hits give low values 1 | S. cerevisiae deletion strains, locus YOR270C, strain vph1, hits give low values 1 | S. cerevisiae deletion strains, locus YOR290C, strain snf2, hits give low values 0.996 | S. cerevisiae deletion strains, locus YOR316C, strain cot1, hits give low values 0.979 | S. cerevisiae deletion strains, locus YPL051W, strain arl3, hits give low values 1.01 | S. cerevisiae deletion strains, locus YPL055C, strain LGE1, hits give low values 0.966 | S. cerevisiae deletion strains, locus YPL078C, strain atp4, hits give low values 1 | S. cerevisiae deletion strains, locus YPL106C, strain sse1, hits give low values 1 | S. cerevisiae deletion strains, locus YPL240C, strain hsp82, hits give low values 0.995 | S. cerevisiae deletion strains, locus YPL256C, strain CLN2, hits give low values 0.961 | S. cerevisiae deletion strains, locus YPR119W, strain clb2, hits give low values 0.993 | S. cerevisiae deletion strains, locus YPR141C, strain kar3, hits give low values 0.929 | S. cerevisiae deletion strains, locus YPR163C, strain tif3, hits give low values 0.991 | S. cerevisiae deletion strains, locus YPR167C, strain met16, hits give low values 0.985 | S. cerevisiae deletion strains, strain wtn01, hits give low values 0.993 | S. cerevisiae strains, strain wild type, hits give low values 0.994
